The supplement of paper PMC6555819

Experiments:
Assay in all cases: PBM binding z-score (relative to random genomic background probes); higher = stronger binding; sequences stand for … in GC…GCGATTGACAGCGTAGAATGAAGG
[1] = tested on: FXR:RXRa (NR concentration 270 nM, RXRa partner concentration 90 nM)
Method in brief: (§1)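 Binding z-scores take random background probes as their reference. They come from custom Agilent 4×180K protein-binding microarrays incubated 1 h with ligand-free nuclear receptor dimers, with antibodies against each partner (one per run) detecting binding. Scanned fluorescence was regression-normalized.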

[2] = tested on: LXRa:RXRa (NR concentration 270 nM, RXRa partner concentration 90 nM)
Method in brief: as §1

[3] = tested on: LXRa homodimer (NR concentration 270 nM)
Method in brief: as §1

[4] = tested on: LXRb:RXRa (NR concentration 270 nM, RXRa partner concentration 90 nM)
Method in brief: as §1

[5] = tested on: LXRb homodimer (NR concentration 270 nM)
Method in brief: as §1

[6] = tested on: PPARa:RXRa (NR concentration 270 nM, RXRa partner concentration 90 nM)
Method in brief: as §1

[7] = tested on: PPARg:RXRa (NR concentration 180 nM, RXRa partner concentration 90 nM)
Method in brief: as §1

[8] = tested on: PPARg:RXRa 270nM:90nM, anti-RXR (NR concentration 270 nM, RXRa partner concentration 90 nM)
Method in brief: as §1

[9] = tested on: PPARg:RXRa 30nM:10nM, anti-RXR (NR concentration 30 nM, RXRa partner concentration 10 nM)
Method in brief: as §1

[10] = tested on: PPARg:RXRa 90nM:30nM, anti-RXR (NR concentration 90 nM, RXRa partner concentration 30 nM)
Method in brief: as §1

[11] = tested on: PPARg:RXRa DBDmut IVT, anti-RXR (DBD mutation: RXRa K156A/R161A, NR concentration 270 nM, RXRa partner concentration 90 nM)
Method in brief: as §1

[12] = tested on: PPARg:RXRa IVT, anti-PPARg (NR concentration 270 nM, RXRa partner concentration 90 nM)
Method in brief: as §1

[13] = tested on: PPARg DBDmut:RXRa IVT, anti-PPARg (DBD mutation: PPARg1 K132A/R137A, NR concentration 270 nM, RXRa partner concentration 90 nM)
Method in brief: as §1

[14] = tested on: PPARg DBDmut IVT, anti-PPARg (DBD mutation: PPARg1 K132A/R137A, NR concentration 270 nM)
Method in brief: as §1

[15] = tested on: PPARg homodimer (NR concentration 180 nM)
Method in brief: as §1

[16] = tested on: PXR:RXRa (NR concentration 270 nM, RXRa partner concentration 90 nM)
Method in brief: as §1

[17] = tested on: PXR homodimer (NR concentration 270 nM)
Method in brief: as §1

[18] = tested on: RARa:RXR (NR concentration 270 nM, RXRa partner concentration 90 nM)
Method in brief: as §1

[19] = tested on: RARa homodimer (NR concentration 270 nM)
Method in brief: as §1

[20] = tested on: RARb:RXRa (NR concentration 270 nM, RXRa partner concentration 90 nM)
Method in brief: as §1

Sequence | PBM binding z-score [1] | PBM binding z-score [2] | PBM binding z-score [3] | PBM binding z-score [4] | PBM binding z-score [5] | PBM binding z-score [6] | PBM binding z-score [7] | PBM binding z-score [8] | PBM binding z-score [9] | PBM binding z-score [10] | PBM binding z-score [11] | PBM binding z-score [12] | PBM binding z-score [13] | PBM binding z-score [14] | PBM binding z-score [15] | PBM binding z-score [16] | PBM binding z-score [17] | PBM binding z-score [18] | PBM binding z-score [19] | PBM binding z-score [20]
CCAACTGGGCCATTCAGAGGTCATTGATCATATG | 3 | 4.24 | 6.53 | 3.67 | 0.435 | 3.9 | 2.89 | 3.16 | 0.622 | 2.16 | 5.18 | 4.66 | 0.485 | -0.774 | 4.42 | 5.05 | 2.64 | 4.72 | 0.73 | 3.02
TCAGACCGGTGAAGGTAACTCAGGTACGCAGTCG | 0.557 | 1.33 | -0.308 | 0.535 | -0.714 | 0.614 | 0.21 | 1.47 | 3.08 | 2.23 | 1.9 | 0.032 | -0.824 | -0.847 | -0.31 | 0.238 | -0.147 | 0.303 | -0.254 | 0.335
ATCGAAAGGTCGTCAGGTGAGTATACAGAAAGGC | 5.1 | 3.98 | 0.518 | 3.25 | 0.804 | 4.7 | 3.63 | 3.86 | 1.5 | 2.93 | 0.0444 | 2.18 | 2.81 | 1.05 | 2.13 | 3.04 | 0.936 | 3.91 | 0.966 | 3.84
GCTTGTAGATGAAGGTTAAGAAAGACTAAGCTAA | -0.515 | 0.357 | -0.563 | -0.0135 | -0.789 | 0.816 | 0.15 | 0.943 | -0.144 | 0.254 | 0.000874 | 0.405 | 0.135 | -0.0594 | -0.126 | 0.0589 | -0.403 | 0.444 | -0.213 | 0.535
ACTATCAGGCCAAGTTTGGGTCACTCAAACAAAG | 0.363 | 0.344 | -0.188 | 0.871 | 0.576 | 1.51 | 0.155 | 0.318 | -0.0574 | 0.171 | 0.297 | 1.51 | 1.26 | 0.453 | 1 | 0.896 | 0.251 | 1.83 | -0.177 | 2.12
AAAGACAGGTGAGTGAAGGTAACTCAGCTGGACG | 0.449 | 0.399 | -0.509 | -0.0849 | -0.324 | 0.472 | 0.63 | 0.239 | -0.273 | 0.0365 | 0.772 | 0.948 | 0.86 | -0.373 | 0.59 | -0.0597 | 0.232 | 0.219 | 0.262 | 0.715
ACGATTAGTTGAGACGAGGGCAACCGATAGGTTG | 0.116 | -0.256 | -0.3 | -0.292 | -0.463 | 0.252 | 0.533 | -0.0475 | -0.114 | -0.534 | -0.118 | 0.112 | 0.232 | -0.573 | 0.155 | 1.11 | 0.466 | 0.874 | 0.365 | 0.555
ATCGAAAGGTCGACGAAGTGAGTATACACCGTTT | 3.64 | 2.87 | -0.00377 | 2.49 | 0.429 | 3.98 | 2.23 | 2.51 | 0.7 | 1.46 | 0.569 | 1.5 | 1.34 | 0.821 | 1.08 | 2.28 | -0.00563 | 2.81 | -0.0339 | 3.71
TCATATAGGTAAATGCTAGGTGAAGGTCCGATCT | 0.907 | 0.779 | 0.342 | 0.347 | 0.0631 | 1.29 | 0.837 | 2.13 | 3.86 | 2.91 | 4.03 | 2.74 | 1.1 | 0.608 | 0.952 | 0.662 | 0.475 | 0.786 | 1.04 | 0.552
CGTCCAAGGTGAATGCTAGGTCAGTGAAAGCATT | 0.506 | 1.19 | 0.158 | 0.617 | -0.905 | 1.73 | 0.352 | 0.668 | -0.499 | 0.352 | 2.03 | 2.41 | -0.677 | -0.549 | 0.968 | 0.776 | -0.645 | 1.8 | -0.245 | 2.42
ATTTGTAGGTTAAGGGTCATTCAGGTTGGTTCGC | 5.48 | 5.5 | 4.38 | 4.97 | 2.76 | 6.21 | 11.5 | 9.95 | 11.8 | 12.1 | 6.4 | 7.15 | 4.62 | 2.85 | 7.55 | 5.87 | 3.82 | 6.91 | 4.5 | 3.9
GCTAGCAGGCCATTTGGGTCACTCTATGACGGGC | 0.0268 | -0.16 | -0.53 | -0.351 | -0.817 | 0.925 | 0.594 | 0.327 | -0.547 | -0.167 | 2.04 | 2.04 | -0.319 | -0.713 | -0.345 | 0.138 | -0.0419 | 0.546 | -0.641 | 1.27
TGTCAAAGATCAAAGGTAACGTAAGTATCCACAC | 1.19 | 1.08 | -0.325 | 1.32 | -0.103 | 2.73 | 4.17 | 4.22 | 2.19 | 3.68 | -0.516 | 2.24 | 1.24 | 1.01 | 0.484 | 1.26 | -0.19 | 2.22 | 0.426 | 1.02
CGAACTAGGTCAGAACAGGACTGTGAAGGATGAT | 0.728 | 0.692 | -0.197 | 0.252 | -0.415 | 2.98 | 5.13 | 4.21 | 1.77 | 3.09 | 7.08 | 7.13 | 0.747 | 0.194 | 0.61 | 0.118 | -0.184 | 0.787 | 0.123 | 2.71
